Screening data from PubChem BioAssay.
A selection: hits, their analogues and other compounds. The true share with any hit is near 4.5%.
Jurkat NFkB inh – inhibitors of the PMA/ionomycin-induced NF-kB reporter in Jurkat cells; PMA/ionomycin-induced NF-kB luciferase reporter, luminescence; inhibition, % at 4 µM; 0.53% of 330,000 active; in the data active = inhibition above about 50%
CSC inhib – cancer stem cell inhibition; cancer stem cell-like cells viability, luminescence; inhibition, % at 7.5 µM; 1.1% of 300,000 active; in the data active = inhibition above about 75%; inconclusive = no clear call, values can overlap the other calls; tested in HMLE shEcad cells
Beta cell apopt – beta cell apoptosis inhibition | protection from apoptosis, % (no concentration beside the values) | INS-1E cytokine-induced death, ATP luminescence, 48 h; percent of positive-control rescue, neutral wells zero | 0.8% of 300,000 active;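 active = Every replicate reaches about 75%, or at least half do and their mean reaches it too, limit read from the data; inconclusive = At least half of replicates reach the limit but their mean does not; inactive = Under half of replicates reach the limit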;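 note: higher means more ATP so stronger rescue from cytokine killing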
Gli-Sufu antag – blocks Gli-Sufu signaling in a luciferase reporter; Sufu-KO-LIGHT fibroblasts, Gli luciferase reporter luminescence; AID 588413; 0.74% of 340,000 active; inhibition, % at 5 µM;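 active = inhibition above about 55%, limit read from the data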
Mdm2 MdmX PPI – human Mdm2/MdmX binding inhibition; 3% of 330,000 active; inhibition, % at 8 µM; O15151+Q00987; SaOS-2 split-luciferase Mdm2/MdmX complementation, luminescence;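 active = inhibition of at least 50% at 8 µM in the primary screen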
Target sequence (O15151 whole entry, looked up): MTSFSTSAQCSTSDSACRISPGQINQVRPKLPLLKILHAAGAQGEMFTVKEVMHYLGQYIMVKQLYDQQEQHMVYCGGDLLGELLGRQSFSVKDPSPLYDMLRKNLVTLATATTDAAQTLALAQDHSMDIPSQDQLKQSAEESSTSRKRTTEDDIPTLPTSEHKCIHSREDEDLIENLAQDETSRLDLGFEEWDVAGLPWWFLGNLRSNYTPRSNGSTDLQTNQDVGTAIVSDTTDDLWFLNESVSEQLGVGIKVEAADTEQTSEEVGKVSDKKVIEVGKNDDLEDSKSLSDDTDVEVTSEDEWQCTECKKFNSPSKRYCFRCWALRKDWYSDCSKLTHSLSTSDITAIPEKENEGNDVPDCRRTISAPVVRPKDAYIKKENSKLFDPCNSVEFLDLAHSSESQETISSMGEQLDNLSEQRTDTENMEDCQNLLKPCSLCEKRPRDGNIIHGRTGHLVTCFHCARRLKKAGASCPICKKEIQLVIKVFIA
Target sequence (Q00987 whole entry, looked up): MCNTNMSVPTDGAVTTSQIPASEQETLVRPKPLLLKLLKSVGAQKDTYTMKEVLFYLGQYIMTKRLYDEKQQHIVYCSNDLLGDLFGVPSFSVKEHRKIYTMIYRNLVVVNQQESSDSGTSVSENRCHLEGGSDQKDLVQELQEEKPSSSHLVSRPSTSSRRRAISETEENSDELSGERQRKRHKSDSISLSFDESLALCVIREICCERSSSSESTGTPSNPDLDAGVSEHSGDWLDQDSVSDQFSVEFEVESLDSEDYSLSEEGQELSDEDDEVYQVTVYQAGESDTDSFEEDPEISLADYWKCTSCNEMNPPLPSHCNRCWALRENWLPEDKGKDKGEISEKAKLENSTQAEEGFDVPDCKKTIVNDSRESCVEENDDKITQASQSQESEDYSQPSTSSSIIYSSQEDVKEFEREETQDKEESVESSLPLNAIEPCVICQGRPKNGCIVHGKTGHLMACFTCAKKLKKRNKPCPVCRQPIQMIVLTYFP
697 NFkB inh – inhibitors of the PMA/ionomycin-induced NF-kB reporter in 697 B cells; 697 B-cell NF-kB luciferase reporter, 16 h; inhibition, % at 4 µM; 0.33% of 330,000 active; AID 435022; in the data active = inhibition above about 35%
Mdm2 MdmX conf – confirmation of human Mdm2/MdmX interaction inhibitors | Mdm2-MdmX binding, luminescent assay | shares compounds with Mdm2 MdmX PPI | inhibition, % at 8 µM | 55% of 10,000 active; in the data active = inhibition above about 40%
Full FLuc ctr – inhibits full-length luciferase, flagging false Mdm2/MdmX hits; 77% of 6,200 active; inhibition, % at 8 µM; shares compounds with Mdm2 MdmX PPI; SaOS-2 full-length luciferase counterscreen, luminescence;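 active = mean inhibition at 8 µM reaching about 37%, which flags the compound as non-specific, limit read from the data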;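 note: p53-null SaOS-2 cells with luciferase driven by a doxycycline-inducible promoter; compound on cells about two nights before reading with doxycycline added after day one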
Hits are given with their value.

Results for CSc1ccccc1NC(=O)c1ccc(N2CC3CC(C2)c2cccc(=O)n2C3)c(NC(=O)c2cccnc2)c1 (stereo not given) ?
Jurkat NFkB inh: inactive; CSC inhib: inactive; Beta cell apopt: inactive; Gli-Sufu antag: inactive; Mdm2 MdmX PPI: inactive; 697 NFkB inh: inactive

How did Cc1nc([N+](=O)[O-])cn1CC(=O)Nc1ccc(F)c(Cl)c1 do in these assays?
Jurkat NFkB inh: inactive; CSC inhib: inactive; Beta cell apopt: inactive; Gli-Sufu antag: inactive; Mdm2 MdmX PPI: inactive; 697 NFkB inh: inactive

Results for CN(C)S(=O)(=O)c1cccc(NC(=O)CSc2nc3c(cc2C#N)C(=O)CC(C)(C)C3)c1 ?
Jurkat NFkB inh: inactive; CSC inhib: inconclusive; Beta cell apopt: inactive; Gli-Sufu antag: inactive; Mdm2 MdmX PPI: 57; 697 NFkB inh: inactive; Mdm2 MdmX conf: 51; Full FLuc ctr: 52

How did CCN(CC(=O)Nc1ccc(OC)cc1)C(=O)c1cc(-c2cccs2)nn1-c1ccccc1 do in these assays?
Jurkat NFkB inh: inactive; CSC inhib: inactive; Beta cell apopt: inactive; Gli-Sufu antag: inactive; Mdm2 MdmX PPI: 60; 697 NFkB inh: inactive; Mdm2 MdmX conf: 55; Full FLuc ctr: 90

How did COc1ccc(O)c(/C=N/Nc2nc3ccccc3[nH]2)c1 do in these assays?
Jurkat NFkB inh: inactive; CSC inhib: inactive; Gli-Sufu antag: inactive; Mdm2 MdmX PPI: inactive; 697 NFkB inh: inactive

Results for O=c1cc(O)c2sc(Nc3ccc(F)c(Cl)c3)nc2[nH]1 ?
Jurkat NFkB inh: inactive; Beta cell apopt: inactive; Gli-Sufu antag: inactive; Mdm2 MdmX PPI: 60; 697 NFkB inh: inactive; Mdm2 MdmX conf: 45; Full FLuc ctr: 63

What do the screens show for `Cc1ccc(C(=O)c2c3ccc([N+](=O)[O-])cc3[n+]([O-])n2CCCN)cc1`?
Jurkat NFkB inh: inactive; CSC inhib: inactive; Beta cell apopt: inactive; Gli-Sufu antag: inactive; Mdm2 MdmX PPI: inactive; 697 NFkB inh: inactive

What do the screens show for `CCOC(=O)c1c(C)[nH]c(C)c1S(=O)(=O)NCCN1CCN(c2cc(Cl)ccc2C)CC1`?
Jurkat NFkB inh: inactive; CSC inhib: inactive; Beta cell apopt: inactive; Gli-Sufu antag: inactive; Mdm2 MdmX PPI: 59; 697 NFkB inh: inactive; Mdm2 MdmX conf: inactive

How did C[C@]12C(=O)N(c3ccccc3)C(=O)N1[C@@H]1c3ccccc3OC[C@@H]1[C@H]2c1ccccc1 do in these assays?
Jurkat NFkB inh: inactive; CSC inhib: inactive; Beta cell apopt: inactive; Gli-Sufu antag: inactive; Mdm2 MdmX PPI: inactive; 697 NFkB inh: inactive

How did Cc1ccc(CN2CC(C(=O)Nc3ncc(C)s3)CC2=O)cc1 (stereo not given) do in these assays?
Jurkat NFkB inh: inactive; Gli-Sufu antag: inactive; Mdm2 MdmX PPI: 60.7; 697 NFkB inh: inactive; Mdm2 MdmX conf: 59.2; Full FLuc ctr: 65.7

Results for CCc1ccccc1NC(=S)/N=C(\N)Nc1nc(C)c2cc(C)ccc2n1 ?
Jurkat NFkB inh: inactive; CSC inhib: inactive; Beta cell apopt: inactive; Gli-Sufu antag: inactive; Mdm2 MdmX PPI: 67; 697 NFkB inh: inactive; Mdm2 MdmX conf: 52; Full FLuc ctr: 70

How did CCc1ccc(NC(=O)C(=O)NCC2CCCN2S(=O)(=O)c2cccs2)cc1 (stereo not given) do in these assays?
Jurkat NFkB inh: inactive; CSC inhib: inactive; Beta cell apopt: inactive; Gli-Sufu antag: inactive; Mdm2 MdmX PPI: inactive; 697 NFkB inh: inactive

How did COc1ccc(-n2nc(C(=O)Nc3nc4ccc(OC)cc4s3)c3ccccc3c2=O)c(OC)c1 do in these assays?
Jurkat NFkB inh: inactive; CSC inhib: inactive; Beta cell apopt: inactive; Mdm2 MdmX PPI: 77.4; 697 NFkB inh: inactive; Mdm2 MdmX conf: inactive

Results for Cc1cc(NC2CCCCC2)nc(-c2ccccc2O)n1 ?
Jurkat NFkB inh: inactive; CSC inhib: inactive; Beta cell apopt: inactive; Gli-Sufu antag: inactive; Mdm2 MdmX PPI: inactive; 697 NFkB inh: inactive

How did Cc1ccc(N(C)S(=O)(=O)c2cccc(C(=O)NC3CC(C)(C)NC(C)(C)C3)c2)cc1 do in these assays?
Jurkat NFkB inh: inactive; CSC inhib: inactive; Beta cell apopt: inactive; Gli-Sufu antag: inactive; Mdm2 MdmX PPI: inactive; 697 NFkB inh: inactive

How did Oc1ccc(Oc2ccc(Oc3ccc(O)cc3)cc2)cc1 do in these assays?
Jurkat NFkB inh: inactive; CSC inhib: inactive; Beta cell apopt: inactive; Gli-Sufu antag: inactive; Mdm2 MdmX PPI: inactive; 697 NFkB inh: inactive

How did CCN(c1ccccc1)S(=O)(=O)c1ccc(C(=O)Nc2ccncc2)cc1 do in these assays?
Jurkat NFkB inh: inactive; CSC inhib: inactive; Beta cell apopt: inactive; Gli-Sufu antag: inactive; Mdm2 MdmX PPI: inactive; 697 NFkB inh: inactive

What do the screens show for `Cc1cccc(NC(=S)N=Nc2c(O)[nH]c3ccccc23)c1`?
Jurkat NFkB inh: inactive; CSC inhib: inactive; Beta cell apopt: inactive; Gli-Sufu antag: inactive; Mdm2 MdmX PPI: 54; 697 NFkB inh: inactive; Mdm2 MdmX conf: inactive; Full FLuc ctr: 57

What do the screens show for `C#CCOCCOCCOCCNc1nc(N2CCN(C(=O)CCCCCCCCCCNC(=O)Cn3cc(CCCCCN)nn3)CC2)nc(N2CCN(C(=O)CCCCCCCCCCNC(=O)[C@H]([C@@H](C)CC)n3cc(CCCCCN)nn3)CC2)n1`?
Jurkat NFkB inh: inactive; CSC inhib: inactive; Beta cell apopt: inactive; Gli-Sufu antag: inactive; Mdm2 MdmX PPI: 100; 697 NFkB inh: inactive; Mdm2 MdmX conf: inactive

Results for Cc1ccc(OCC(=O)Nc2ccon2)c([N+](=O)[O-])c1 ?
Jurkat NFkB inh: inactive; CSC inhib: inactive; Beta cell apopt: inactive; Gli-Sufu antag: inactive; Mdm2 MdmX PPI: inactive; 697 NFkB inh: inactive

How did Cc1ccc2nc(-c3ccccn3)cc(C(=O)Nc3ccc(S(=O)(=O)N4CCOCC4)cc3)c2c1 do in these assays?
Jurkat NFkB inh: inactive; CSC inhib: inactive; Beta cell apopt: inactive; Gli-Sufu antag: inactive; Mdm2 MdmX PPI: inactive; 697 NFkB inh: inactive

How did FC(F)Sc1ccc(-n2cc(-c3ccc(Cl)cc3)[n+]3c2CCC3)cc1 do in these assays?
Jurkat NFkB inh: inactive; Beta cell apopt: inactive; Gli-Sufu antag: inactive; Mdm2 MdmX PPI: inactive; 697 NFkB inh: inactive

What do the screens show for `COC(=O)Cc1c[nH]c2cccc(OCC(O)CN(Cc3ccc([N+](=O)[O-])cc3)C(C)(C)C)c12` (stereo not given)?
Jurkat NFkB inh: inactive; CSC inhib: inactive; Gli-Sufu antag: inactive; Mdm2 MdmX PPI: inactive; 697 NFkB inh: inactive

How did N#Cc1nc(-c2ccc(F)cc2)oc1NCCCn1ccnc1 do in these assays?
Jurkat NFkB inh: inactive; CSC inhib: inactive; Beta cell apopt: inactive; Mdm2 MdmX PPI: inactive; 697 NFkB inh: inactive

Results for CC(=NCCc1c(C)[nH]c2ccc(OCc3ccccc3)cc12)C1=C(O)CC(c2ccccc2)CC1=O (stereo not given) ?
Jurkat NFkB inh: inactive; CSC inhib: inactive; Beta cell apopt: inactive; Gli-Sufu antag: inactive; Mdm2 MdmX PPI: inactive; 697 NFkB inh: inactive

Results for O=C(c1ccc(OCCN2CCCCC2)cc1)c1c(-c2ccc(O)cc2)sc2cc(O)ccc12 ?
Jurkat NFkB inh: inactive; CSC inhib: 85.3; Beta cell apopt: inactive; Gli-Sufu antag: inactive; Mdm2 MdmX PPI: 65.2; 697 NFkB inh: inactive; Mdm2 MdmX conf: inactive
